Rab9 prom act: activates the Rab9 promoter; Huh7 Rab9 promoter-luciferase reporter, luminescence, 24 h; Potency, µM (highest dose often 9.22 µM), inactives show at the highest dose activation, negative = inhibition, actives largely listed as activators; 320,000 tested, 2.8% active; AID 485297; note: % of control where 0% means no effect; nearly all actives have a fitted effect of over 60% in size
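Promoter activation is measured as luciferase luminescence in Huh7 cells stably transfected with a Rab9 promoter–luciferase construct, following 24 h compound exposure at 37 °C and 10 min reagent incubation at ambient temperature.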
SMN2 splice enh: enhancers of SMN2 splice variant expression. 210,000 tested, 2.8% active. AID 1458. Potency, µM (doses to about 46.1 µM), for the others: at the highest dose activity change, positive = activation, hits mostly activators. HEK293 SMN2-luciferase splicing reporter, luminescence, 30-36 h; note: % of control where 0% means no effect; nearly all actives have a fitted effect of over 55% in size
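qHTS luciferase splicing reporter: luminescence rises when SMN2 exon 7 is included in transfected HEK293 cells. Compound exposure lasted 30-36 h at 37C, with 4.5 mM final sodium butyrate as control, followed by a ONE-Glo read.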
KinaseGlo FLuc: Kinase-Glo luciferase inhibition (counter-screen); Q27757; Kinase-Glo luciferase, ATP luminescence, 8 min; Potency, µM (highest dose often 38.3 µM), without a hit: at the highest dose activity change, negative = inhibition, most hits filed as inhibitors; 200,000 tested, 0.28% active; note: % is set by controls: 0 for no effect and ±100 for the full control effect; nearly all actives have a fitted effect of over 60% in size
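Recombinant Kinase-Glo luciferase, 10 uM ATP (linear range), luciferin; imidazole pH 7.2 / KCl / MgCl2 / Tween / BSA buffer; 8 min RT; luminescence.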
NPC1 promoter act: NPC1 promoter activation; Huh7 NPC1 promoter luciferase reporter, 24 h; Potency, µM (doses to about 9.22 µM), for inactives: at the top dose activation, hits mostly activators; 320,000 tested, 2.4% active; AID 485313; note: % of control where 0% means no effect; nearly all actives have a fitted effect of over 60% in size
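Stably transfected Huh7 (NPC1 promoter→luciferase), 1500 cells/well in Opti-MEM + 10% FBS, 2 h settle, then compound 24 h at 37 °C. Luminescence after 10 min with Amplite reagent.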
FLuc counter: counter-screen for miR-21 project: firefly luciferase inhibitors or activators; purified FLuc, Km substrates, luminescence inhibition; Potency, µM (highest dose often 57.5 µM), for the others: at the highest dose activity change, negative = inhibition, actives largely listed as inhibitors; 360,000 tested, 6.9% active;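 note: plate controls were vehicle for no effect and reference inhibitor for full effect; nearly all actives have a fitted effect of over 55% in size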
Target sequence (P08659 whole entry, looked up): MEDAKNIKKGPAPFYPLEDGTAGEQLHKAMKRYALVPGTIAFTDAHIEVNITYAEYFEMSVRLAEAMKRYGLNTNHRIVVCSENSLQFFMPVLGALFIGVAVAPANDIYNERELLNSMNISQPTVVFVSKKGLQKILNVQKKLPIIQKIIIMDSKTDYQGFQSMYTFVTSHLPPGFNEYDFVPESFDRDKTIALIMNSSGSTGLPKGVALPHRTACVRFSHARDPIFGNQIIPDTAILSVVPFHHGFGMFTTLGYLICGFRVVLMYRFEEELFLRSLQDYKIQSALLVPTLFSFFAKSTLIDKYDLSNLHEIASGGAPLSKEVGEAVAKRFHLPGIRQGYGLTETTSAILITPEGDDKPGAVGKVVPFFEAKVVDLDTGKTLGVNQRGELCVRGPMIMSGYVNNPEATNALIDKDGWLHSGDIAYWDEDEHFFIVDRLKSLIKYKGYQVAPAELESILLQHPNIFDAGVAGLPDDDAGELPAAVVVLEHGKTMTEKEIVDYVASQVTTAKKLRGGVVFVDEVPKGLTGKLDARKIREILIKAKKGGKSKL
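Purified P. pyralis luciferase, 10 nM final, with Km-level 10 uM D-luciferin and 10 uM ATP in 50 mM Tris acetate pH 7.5, 10 mM Mg acetate, 0.01% Tween-20, 0.05% BSA; 6-point qHTS titration about 60 µM downward; luminescence read.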
* hit, by the source's call; ? = inconclusive; nt = no result shown; [ ] = another dose, or the depositor's remark. Rows were chosen to be rich in hits. Some 7.3% of all compounds tested hit in one or more screens of this group. Calls come from the whole dose curve; as a rule, active = well fitted curve in the direction sought with a large enough effect; inconclusive = small, poorly fitted or top-dose-only effect, or another doubt; inactive = no such curve, though single readings can be large; an effect the other way counts as inactive or inconclusive. Potency is the fitted concentration of half-maximal effect.

SMILES | Rab9 prom act | SMN2 splice enh | KinaseGlo FLuc | NPC1 promoter act | FLuc counter
COc1ccc2nc3sc(C(=O)NCCCN4CCc5ccccc5C4)cc3cc2c1 | 10% | 1% | -4% | 0% | 19µM*
Cc1ccc(Cl)c2c(N=Nc3ccccc3)c(O)[nH]c12 | ? | nt | nt | ? | 1.2µM*
O=C(N/N=C\c1ccccc1OCc1ccccc1)c1ccco1 | 0% | 9% | -3% | -1% | 21µM*
COc1cccc(OC)c1C(=O)Nc1nc2cc3c(cc2s1)OCO3 | 9% | nt | nt | 10% | 2%
COc1ccc(Cn2c(=O)c3oc4ccccc4c3n(Cc3cccc(C(F)(F)F)c3)c2=O)cc1 | nt | nt | nt | nt | 0%
O=C1Nc2ccccc2SC1c1ccccc1 (centres undefined) | -2% | nt | nt | 1% | -1%
CSc1ccc(/C=C/c2cc(=O)c3ccccc3[nH]2)cc1 | ? | 17% | -3% | 15% | ?
O=C(Nc1nc(-c2ccccn2)cs1)c1ccc2c(c1)OCCO2 | 1.8µM* | nt | nt | 2.8µM* | 1.1µM*
COC(=O)c1ccc(CSc2nc3c([nH]c4ccccc43)c(=O)n2-c2cc(C)cc(C)c2)o1 | nt | nt | nt | nt | 1%
Cc1cccc(OCC(=O)NCc2ccc3c(c2)CCN3C(=O)c2ccc(Cl)cc2)c1 | nt | nt | nt | nt | -17%
O=C(O)c1ccc2ncsc2c1 | 3.5µM* | nt | nt | ? | ?
Cc1ccc(NC(=O)c2snc3ccc(Cl)cc23)cc1C | ? | 11µM* | 0% | 9% | 12µM*
Cc1ccc(-n2cc(-c3ccccc3)c3c(NC4CCCC4)ncnc32)cc1 | nt | nt | nt | nt | -4%
Cc1ccc2nc(-c3cccc(NC(=O)CSc4ccc(Cl)cc4)c3)oc2c1 | nt | ? | nt | nt | 1.7µM*
Cc1ccc(NC(=O)C2C3/C=C\CCCCC32)cc1 (centres undefined) | 3.5µM* | ? | 0% | ? | ?
Cc1nn(-c2ccccn2)c2c1-c1nc(N)ncc1CC2 | 3.2µM* | ? | -2% | 3.5µM* | 11µM*
COc1ccc(/C=C(\C#N)c2nc3ccccc3[nH]2)cc1O | ? | nt | nt | ? | 9.5µM*
COc1cc2c(cc1NC(=O)c1ccco1)CCCC2 | ? | 21% | -2% | 15% | 21µM*
c1ccc2c(-c3c[nH]c4ccccc34)c3ccccc3nc2c1 | 2% | -42% | 6% | -7% | 0%
CCOC(=O)c1ccc(Nc2cc(C)nc(-c3ccccc3)n2)cc1 | -11% | nt | nt | -39% | -15%
COC(=O)c1ccc(NC(=O)c2ccc3nccnc3c2)cc1 | 2% | nt | nt | 2% | ?
O=C1NN(c2ccccc2)C(=O)/C1=C\c1ccccc1 | -2% | nt | nt | -1% | 17µM*
O=[N+]([O-])c1cccc(NN=Nc2ccccc2)c1 | ? | nt | nt | ? | 11µM*
O[C@H]([C@H](O)[C@@H](O)c1nc2ccccc2[nH]1)[C@@H](O)c1nc2ccccc2[nH]1 | nt | -5%[9.22 µM] | -3%[7.66 µM] | nt | nt
CCn1nc(C)c(Br)c1-c1nc(-c2cccc(C)c2)no1 | 27% | nt | nt | 2.5µM* | ?
SMILES | Rab9 prom act | SMN2 splice enh | KinaseGlo FLuc | NPC1 promoter act | FLuc counter
O=C(CSc1oc(-c2ccco2)nc1S(=O)(=O)c1ccc(Cl)cc1)c1ccc(Cl)cc1 | nt | 0% | nt | nt | -5%
Cc1cccnc1NC(=O)/C=C/c1ccc2c(c1)OCO2 | 2.8µM* | 16µM* | -4% | 2.5µM* | 19µM*
COc1ccc(-c2csc(N(CCCN(C)C)C(=O)c3ccccc3C)n2)cc1 | 0.28µM* | nt | nt | 8% | 2%
Cc1ccc(NC(=O)C2COc3ccccc3O2)cc1C (centres undefined) | ? | nt | nt | 2.5µM* | 19µM*
Cc1noc(-c2ccccc2OCC(=O)Nc2ccccc2[N+](=O)[O-])n1 | nt | nt | nt | nt | 3%
CC(C)c1ccc(N=Cc2c(O)c3ccccc3oc2=O)cc1 | 2% | nt | nt | -6% | 0.38µM*
O=C(Nc1ccc(N2CCCC2)c(Cl)c1)c1cccnc1 | 2.8µM* | 16µM* | -1% | 3.2µM* | 12µM*
Cc1cc(Cl)ccc1NC(=O)C1CCN(S(=O)(=O)c2ccc3[nH]c(=O)ccc3c2)CC1 | nt | nt | nt | nt | -3%
CCc1ccc(OCC(=O)N/N=C(\C)c2ccc(-n3ccnc3)cc2)cc1 | 18% | nt | nt | 15% | 1.3µM*
OCc1cc([C@@H](O)CNCCCCCCOCCCCc2ccccc2)ccc1O | nt | nt | 0% | nt | nt
CCC(C)NC(=O)Cn1c(=O)n(-c2cc(OC)cc(OC)c2)c(=O)c2ccccc21 (centres undefined) | nt | 5% | nt | nt | 1%
Cc1ccccc1C1CC(=O)Nc2ccc3ccccc3c21 (centres undefined) | nt | -2% | nt | nt | -2%
COc1ccc(N2CCN(C(=O)c3cc4cc5ccc(Cl)cc5nc4o3)CC2)cc1 | nt | -3% | nt | nt | 0%
Cc1cc(/C=C2/NC(=O)N(Cc3ccccc3F)C2=O)c(C)n1C(C)C | -2% | 0% | -3% | -2% | ?
CC(=O)c1ccc(NC(=O)CSc2nc(N)c3cc4c(nc3n2)CCCC4)cc1 | ? | 25µM* | ? | ? | 1.3µM*
COc1cccc(-c2nc(=S)c3c(o2)CCCC3)c1 | ? | ? | -6% | 3% | 3µM*
CCc1nnc(NS(=O)(=O)c2ccc(N=Cc3c(C)[nH]n(-c4ccc(C)c(C)c4)c3=O)cc2)s1 | -2% | ? | 2µM* | -1% | 15µM*
Cc1ccc(-c2nc(C#N)c(NCc3ccco3)o2)cc1 | ? | ? | -1% | ? | 4.8µM*
S=c1[nH]cnc2sc(-c3ccccc3)cc12 | ? | nt | -3% | 17% | 11µM*
CC1=C(C(=O)Nc2cccc(C(F)(F)F)c2)C2(CCN(C(C)C)CC2)OC1=O | nt | nt | nt | nt | 1%
Cc1cc2c(s1)c1cnn(-c3ccccc3)c(=O)c1n2C | ? | nt | nt | 15% | 6.7µM*
CCCN1C(=O)S/C(=C\c2ccc(N3CCOCC3)o2)C1=O | ? | -23% | 9% | 22% | ?
COc1ccc(NC(=O)c2oc3ccccc3c2NC(=O)COc2ccc(F)cc2)c(OC)c1 | nt | -7% | nt | nt | 0%
Cn1nnnc1NCc1ccccc1F | 0% | nt | nt | -4% | 0%
CNC(=O)/C(C#N)=C/c1ccc(-c2nc3ccccc3s2)o1 | 1.4µM* | nt | nt | 2.8µM* | ?
SMILES | Rab9 prom act | SMN2 splice enh | KinaseGlo FLuc | NPC1 promoter act | FLuc counter
Cc1ccccc1NC(=O)CC(=O)c1ccccc1 | ? | nt | nt | 28% | ?
CCN(CC)c1ccc(NC(=O)C(C)C)cc1 | 13% | -13% | -5% | 11% | -15%
NC[C@@H]1O[C@@H](O[C@H]2[C@H](O)[C@@H](O[C@@H]3O[C@@H](CO)[C@H](O)[C@@H](N)[C@@H]3O)[C@H](N)C[C@@H]2N)[C@@H](O)[C@H](O)[C@H]1O | nt | nt | 4%[39.9 µM] | nt | nt
CCOc1ccc(C(=O)Nc2nnn(CC)n2)cc1 | 4µM* | nt | nt | 4µM* | 12µM*
O=C(Nc1ccc(NC(=O)C2CC2)nc1)c1ccco1 | ? | 17% | -7% | ? | ?
COc1cccc(N=Nc2c(C)[nH]n(-c3ccccc3)c2=O)c1 | ? | nt | nt | ? | 11µM*
Cc1ccsc1C(=O)OCC(=O)NCCC1=CCCCC1 | 22% | 20% | 2% | 22% | 12µM*
CC(C)OC(=O)[C@@H]1CC[C@H](C)[C@@H](CCCC=O)O1 | nt | 4% | 5% | nt | nt
